# FMDV antiviral: shows antiviral activity against foot and mouth disease virus; FMDV antiviral cell assay, firefly luciferase signal; Potency, µM (highest dose often 57.5 µM), without a hit: at the top dose activity change, negative = inhibition, usual class: inhibitors; 120,000 compounds, 0.23% hits; also: nearly all actives have a fitted effect of over 60% in size
# FMDV RLuc: shows antiviral activity in FMDV Renilla assay | FMDV replicon cells, Renilla luciferase signal | Potency, µM (highest dose often 57.5 µM), without a hit: top-dose activity change, negative = inhibition, hits mostly inhibitors | 120,000 compounds, 0.32% hits | AID 1745857; also: nearly all actives have a fitted effect of over 55% in size
# The depositor's hits bear a star; ? = inconclusive; [ ] = remark or other dose. The list is not random: actives were taken first. Their share in the collection is about 0.45%. Calls follow the shape of the full dose curve. % is scaled to controls: 0 for no effect and ±100 for the full control effect; potency is read from the fitted curve at half-maximal effect.
SMILES,FMDV antiviral,FMDV RLuc
Brc1ccccc1-c1nn2c(CN3CCOCC3)nnc2s1,-8%,0%
Cc1cc(C)c(OCC(=O)Nc2ccc(NC(=O)c3ccco3)c(C)c2)c(Br)c1,?,-7%
Cc1nc2c(c(C)c1CCC(=O)NCc1ccc(Cl)cc1)c(=O)n(C)c(=O)n2C,0%,-12%
COc1ccc(-c2cc(C(F)(F)F)nc(S(C)(=O)=O)n2)cc1,-32%,?
CN(CC(=O)Nc1ccc(OC(F)(F)F)cc1)S(=O)(=O)c1ccc2c(c1)CCC(=O)N2,22µM*,?
COc1ccc(N2CCN(C(=O)CCc3c(C)nc4cc(-c5ccc(OC)cc5OC)nn4c3C)CC2)cc1,-20%,-15%
O=S(=O)(/C(=C/c1ccc2ccccc2c1)c1nc2ccccc2[nH]1)c1ccccc1,35µM*,16µM*
CO/C=C(/C(=O)OC)c1ccccc1Oc1cc(Oc2ccccc2C#N)ncn1,?,18µM*
CC(C)OCCCn1c(SCC(=O)Nc2ccc(F)cc2)nc2c(sc3ccccc32)c1=O,7%,29%
CCCCOc1ccc(C(=O)NCCS(=O)(=O)N2CCN(c3ccccc3OC)CC2)cc1,18µM*,?
COc1ccc(C(=O)Oc2ccccc2Cl)cc1I,16%,8%
Cc1ccc(C)c(CN2CCN(c3nc4c(c(=O)[nH]c(=O)n4C)n3CCc3ccccc3)CC2)c1,3%,-3%
COc1cccc2c1Oc1ncccc1N(c1ccc(C(=O)NCc3ccccc3C)s1)C2,-18%,-6%
COc1ccc2[nH]c(C)c(CCNCc3ccc(C(F)(F)F)cc3)c2c1,?,4.5µM*
O=C(Nc1ccc(Br)cc1)c1cccc(S(=O)(=O)N2CCc3ccccc32)c1,32µM*,4µM*
COc1cc(N2C(=O)NC(=O)C3(Cc4cc(C)ccc4N(C)C3)C2=O)cc(OC)c1OC (stereo not drawn),4%,6%
COc1cc(CN2CCC(C(O)(c3ccccc3)c3ccccc3)CC2)ccc1OCc1ccccc1,?,35µM*
COc1ccc(-c2nsc(NC(=O)COc3ccccc3OC)n2)cc1,11%,-4%
Cc1c(C)c2ccc(OCC(=O)C(C)(C)C)c(C)c2oc1=O,117%,30%
O=S(=O)(Nc1nc2ccccc2nc1Nc1ccccc1)c1ccc(Cl)s1,4.5µM*,?
COc1cc(CN(C(=O)c2cccc(Cl)c2)c2ccccn2)cc(OC)c1OC,?,65%
CCn1c(C)c(/C=C/c2cc[n+](C)cc2)c2ccccc21,?,14µM*
COc1cc(CN(C(=O)COc2ccc(C)cc2)c2ccccn2)cc(OC)c1OC,40%,34%
CCc1c(C)sc2c1CCN(Cc1ccccc1)C2c1ccccc1 (stereo not drawn),?,13µM*
O=C(C(Sc1nc2ccccc2o1)c1ccccc1)N1CCCCC1 (stereo not drawn),83%,248%
SMILES,FMDV antiviral,FMDV RLuc
CC1CCC(NC(=O)c2ccc(CS(=O)(=O)c3cccc(C(F)(F)F)c3)o2)CC1 (stereo not drawn),-5%,10%
CCN1C(=O)c2ccccc2Sc2ccc(NC(=O)Cc3ccc(OC)c(OC)c3)cc21,-3%,-7%
COc1ccc(Cl)cc1-n1c(/C=C/c2cccc3ccccc23)nc2ccccc2c1=O,-23%,24%
Cc1ccccc1-n1c(/C=C/c2ccc(O)cc2)nc2ccccc2c1=O,8%,?
O=C(Nc1ccncc1)C1CCN(c2nc3ccccc3o2)CC1,?,16µM*
O=C(NCc1ccccn1)c1ccc(C2CCCCC2)cc1,0%,8%
Cn1c(=O)c2c(ncn2CCCOc2ccccc2)n(C)c1=O,10%,-6%
CSc1nc2c(c(=O)n(C)c(=O)n2C)n1Cc1cccc2ccccc12,16µM*,14µM*
Cc1ccc(-n2c(/C=C\c3ccc(F)c(F)c3)nc3ccccc3c2=O)c(C)c1,7.9µM*,3.5µM*
O=C(CSC1=NC2(CCCCC2)N=C1c1cccs1)NCc1ccccc1,-10%,82%
CC(C)(C)c1ccc(N=Cc2cccs2)cc1,4%,4%
C=CCNc1nc2c(c(=O)n(C)c(=O)n2C)n1CC,-7%,-8%
Cn1c(=O)c2c(nc(NCCCCO)n2Cc2ccccc2Cl)n(C)c1=O,-6%,-9%
Cc1ccccc1-n1c(/C=C/c2c(C)n(C)c3ccccc23)nc2ccccc2c1=O,2%,-12%
CC1=C2C(=O)CC(c3cccc(Cl)c3)CC2=Nc2ccccc2N1 (stereo not drawn),?,18µM*
O=S1(=O)C=CC2ON=C(c3c(Cl)cccc3Cl)C21 (stereo not drawn),?,32µM*
CC(=O)OC1CC2(O)[C@@H]3CCC4CC(OC5CC(O)C(OC6CC(O)C(OC7CC(O)C(O)C(C)O7)C(C)O6)C(C)O5)CCC4(C)[C@H]3CCC2(C)C1C1=CC(=O)OC1 (stereo partly drawn),0.63µM*,?
CN(Cc1ccsc1)C(=O)CSc1nnc(COc2ccc(Cl)cc2)n1C,7%,9%
Cc1cc(C)c(NC(=O)CNS(=O)(=O)c2cccc3cc(C)cnc23)c(C)c1,12%,277%
CC(C)CCn1c(C2CC(=O)N(Cc3ccc(F)cc3)C2)nc2ccccc21 (stereo not drawn),18µM*,18µM*
CNC(=O)c1ccccc1OCc1coc(-c2ccc(OC)cc2)n1,-11%,?
Cc1ccc(-n2cc(C(=O)N3CCc4ccccc4C3)nn2)cc1,13%,-15%
O=C(Nc1cccc2cccnc12)c1ccc(F)cc1,90%,-11%
CCCCn1cnc2c1c(O)nc(=O)n2Cc1ccccc1,1%,-11%
Cc1ccc(NS(=O)(=O)c2ccc(-c3cnc(C4CC4)o3)cc2)cc1F,-26%,135%
SMILES,FMDV antiviral,FMDV RLuc
Cc1cccc(-c2noc(-c3ccc(N4CCCC4)c([N+](=O)[O-])c3)n2)c1,8.9µM*,7%
CCC1CCC(N(C(=O)Cc2nc(-c3cccs3)oc2C)C2CC2)CC1 (stereo not drawn),35µM*,-20%
COc1ccc(NC(=O)c2c(NCc3cccs3)sc3c2CCCC3)cc1,2%,8.9µM*
CCN(CC)c1ccc(NC(=O)c2sc3nc4c(cc3c2N)CN(C)CC4)cc1,23%,4%
CC(C)=CCNc1ncnc2c1ncn2[C@@H]1O[C@H](CO)[C@@H](O)[C@H]1O,6%[11.5 µM],9%
CC(C)c1ccc(NC(=O)c2ccc(F)c(S(=O)(=O)N3CCc4ccccc43)c2)cc1,?,-1%
C=CCNc1nc2c(c(=O)n(C)c(=O)n2C)n1CC(O)COc1ccc(OC)cc1 (stereo not drawn),?,22µM*
COc1ccccc1Nc1nc2ccccc2nc1NS(=O)(=O)c1ccc(Cl)s1,1%,2%
CCc1c(C)sc(NC(=O)C(F)(F)C(F)(F)C(F)(F)C(F)(F)F)c1C#N,22µM*,25µM*
CC1CCC(NC(=O)c2ccc(CSc3nc4ccncc4n3Cc3ccc(F)cc3)cc2)CC1 (stereo not drawn),-12%,-23%
CC#CC[N+](C)(C)CCCCCCCCCCCC,13µM*,?
CCOc1ccc2nc(N(Cc3cccnc3)C(=O)c3cccs3)sc2c1,55%,4%
CCc1ccccc1NC(=O)NCc1ccc2c(c1)CCN2C(=O)c1ccccc1,-21%,-16%
CCCCCCC[N+](CC)(CC)CCCCc1ccc(Cl)cc1,?,7.9µM*
Cc1ccccc1CC(=O)Nc1cccc2ncccc12,21%,9%
COc1cc(CN(C(=O)COc2ccc(Br)cc2)c2ccccn2)cc(OC)c1OC,-42%,22µM*
COc1ccc(NC(=O)CCn2cnc3onc(-c4ccc(F)cc4)c3c2=O)cc1OC,?,4µM*

# High-throughput results (PubChem BioAssay)
